Data reported in PubChem BioAssay AID1159580 (chemical genetic matrix, 2015).
“And” between values parts separate entries of the source, which are not always exact repeats. Identical values can stand only once. Among all 5,500 compounds or so, about 2,000 (36%) were called active. Roughly 18% stayed inconclusive and do not appear here. Cut-off read from the data, not from the text of the source: active = normalized growth mostly below about 0.91 (no sharp cut-off); inconclusive = no clear call, values can overlap the other calls; inactive = mostly above about 0.92. Some of the results follow.

Assay: chemical genetic growth profiling, strain panel (AID 1159580);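 note: tested at 20 µM; growth read once vehicle control cultures reached saturation at 30 °C; 1 = growth at the plate median or of vehicle wells; lower values mean less growth of the strain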
Settings: growth OD

Measured: normalized growth

COC(=O)C[C@H]1C(C)(C)C(=O)[C@@H]2CC3=C(CC[C@]4(C)C3=CC(=O)O[C@H]4c3ccoc3)[C@@]1(C)C2=O
inactive: S. cerevisiae deletion strains, locus YAL021C, strain ccr4, stronger effect = lower value 1.02 | S. cerevisiae deletion strains, locus YAL026C, strain drs2, stronger effect = lower value 0.985 | S. cerevisiae deletion strains, locus YAL030W, strain snc1, stronger effect = lower value 0.979 | S. cerevisiae deletion strains, locus YBL061C, strain skt5, stronger effect = lower value 0.986 | S. cerevisiae deletion strains, locus YBR009C, strain hhf1, stronger effect = lower value 0.983 | S. cerevisiae deletion strains, locus YBR021W, strain FUR4, stronger effect = lower value 0.992 | S. cerevisiae deletion strains, locus YBR023C, strain chs3, stronger effect = lower value 0.976 | S. cerevisiae deletion strains, locus YBR171W, strain sec66, stronger effect = lower value 0.947 | S. cerevisiae deletion strains, locus YBR229C, strain ROT2, stronger effect = lower value 1 | S. cerevisiae deletion strains, locus YBR231C, strain swc5, stronger effect = lower value 0.968 | S. cerevisiae deletion strains, locus YBR279W, strain paf1, stronger effect = lower value 0.988 | S. cerevisiae deletion strains, locus YCL011C, strain gbp2, stronger effect = lower value 0.953 | S. cerevisiae deletion strains, locus YCL016C, strain dcc1, stronger effect = lower value 0.993 | S. cerevisiae deletion strains, locus YCL029C, strain bik1, stronger effect = lower value 1.02 | S. cerevisiae deletion strains, locus YCL061C, strain MRC1, stronger effect = lower value 1 | S. cerevisiae deletion strains, locus YCL069W, strain vba3, stronger effect = lower value 0.958 | S. cerevisiae deletion strains, locus YCR088W, strain abp1, stronger effect = lower value 0.96 | S. cerevisiae deletion strains, locus YDL005C, strain med2, stronger effect = lower value 0.966 | S. cerevisiae deletion strains, locus YDL035C, strain GPR1, stronger effect = lower value 0.996 | S. cerevisiae deletion strains, locus YDL040C, strain nat1, stronger effect = lower value 0.966 | S. cerevisiae deletion strains, locus YDL074C, strain BRE1, stronger effect = lower value 1 | S. cerevisiae deletion strains, locus YDL101C, strain DUN1, stronger effect = lower value 1 | S. cerevisiae deletion strains, locus YDL134C, strain PPH21, stronger effect = lower value 1 | S. cerevisiae deletion strains, locus YDL185W, strain tfp1, stronger effect = lower value 1.01 | S. cerevisiae deletion strains, locus YDL192W, strain arf1, stronger effect = lower value 1.02 | S. cerevisiae deletion strains, locus YDR001C, strain nth1, stronger effect = lower value 0.979 | S. cerevisiae deletion strains, locus YDR069C, strain doa4, stronger effect = lower value 0.961 | S. cerevisiae deletion strains, locus YDR101C, strain arx1, stronger effect = lower value 1.01 | S. cerevisiae deletion strains, locus YDR137W, strain rgp1, stronger effect = lower value 1 | S. cerevisiae deletion strains, locus YDR159W, strain sac3, stronger effect = lower value 0.962 | S. cerevisiae deletion strains, locus YDR162C, strain NBP2, stronger effect = lower value 1.01 | S. cerevisiae deletion strains, locus YDR195W, strain ref2 0.956 | S. cerevisiae deletion strains, locus YDR297W, strain sur2, stronger effect = lower value 0.977 | S. cerevisiae deletion strains, locus YDR318W, strain mcm21, stronger effect = lower value 1.02 | S. cerevisiae deletion strains, locus YDR334W, strain swr1, stronger effect = lower value 0.961 | S. cerevisiae deletion strains, locus YDR335W, strain msn5, stronger effect = lower value 0.968 | S. cerevisiae deletion strains, locus YDR388W, stronger effect = lower value 1.01 | S. cerevisiae deletion strains, locus YDR392W, strain spt3, stronger effect = lower value 0.96 | S. cerevisiae deletion strains, locus YDR502C, strain sam2, stronger effect = lower value 1 | S. cerevisiae deletion strains, locus YEL003W, strain gim4, stronger effect = lower value 0.973 | S. cerevisiae deletion strains, locus YEL037C, strain rad23, stronger effect = lower value 0.962 | S. cerevisiae deletion strains, locus YEL061C, strain CIN8 (second series), stronger effect = lower value 0.958 | S. cerevisiae deletion strains, locus YEL061C, strain CIN8, stronger effect = lower value 0.999 | S. cerevisiae deletion strains, locus YER015W, strain faa2, stronger effect = lower value 0.985 | S. cerevisiae deletion strains, locus YER016W, strain bim1, stronger effect = lower value 0.971 | S. cerevisiae deletion strains, locus YER110C, stronger effect = lower value 1.02 | S. cerevisiae deletion strains, locus YER111C, strain swi4, stronger effect = lower value 0.953 | S. cerevisiae deletion strains, locus YER155C, strain BEM2 (second series), stronger effect = lower value 0.988 | S. cerevisiae deletion strains, locus YER155C, strain BEM2, stronger effect = lower value 1 | S. cerevisiae deletion strains, locus YER167W, strain BCK2, stronger effect = lower value 1.01 | S. cerevisiae deletion strains, locus YFR010W, strain ubp6, stronger effect = lower value 0.961 | S. cerevisiae deletion strains, locus YGL078C, strain dbp3, stronger effect = lower value 1.03 | S. cerevisiae deletion strains, locus YGL086W, strain mad1, stronger effect = lower value 1 | S. cerevisiae deletion strains, locus YGL167C, strain pmr1, stronger effect = lower value 0.988 | S. cerevisiae deletion strains, locus YGL173C, strain kem1, stronger effect = lower value 0.975 | S. cerevisiae deletion strains, locus YGL227W, strain vid30, stronger effect = lower value 0.976 | S. cerevisiae deletion strains, locus YGL240W, strain doc1, stronger effect = lower value 0.954 | S. cerevisiae deletion strains, locus YGL248W, strain PDE1, stronger effect = lower value 1.01 | S. cerevisiae deletion strains, locus YGL253W, strain hxk2, stronger effect = lower value 0.951 | S. cerevisiae deletion strains, locus YGR135W, strain pre9, stronger effect = lower value 1.01 | S. cerevisiae deletion strains, locus YGR229C, strain SMI1, stronger effect = lower value 1.01 | S. cerevisiae deletion strains, locus YGR252W, strain gcn5, stronger effect = lower value 1 | S. cerevisiae deletion strains, locus YHR013C, strain ard1, stronger effect = lower value 0.981 | S. cerevisiae deletion strains, locus YHR027C, strain rpn1, stronger effect = lower value 0.994 | S. cerevisiae deletion strains, locus YHR030C, strain SLT2, stronger effect = lower value 0.985 | S. cerevisiae deletion strains, locus YHR079C, strain IRE1 (second series), stronger effect = lower value 1.02 | S. cerevisiae deletion strains, locus YHR079C, strain IRE1, stronger effect = lower value 0.974 | S. cerevisiae deletion strains, locus YHR094C, strain hxt1, stronger effect = lower value 1.01 | S. cerevisiae deletion strains, locus YHR129C, strain ARP1, stronger effect = lower value 0.998 | S. cerevisiae deletion strains, locus YHR142W, strain chs7, stronger effect = lower value 0.965 | S. cerevisiae deletion strains, locus YHR200W, strain rpn10, stronger effect = lower value 0.996 | S. cerevisiae deletion strains, locus YIL066C, strain RNR3, stronger effect = lower value 0.999 | S. cerevisiae deletion strains, locus YIL073C, strain SPO22, stronger effect = lower value 1.09 | S. cerevisiae deletion strains, locus YIL125W, strain kgd1, stronger effect = lower value 1.01 | S. cerevisiae deletion strains, locus YIR030C, strain dcg1, stronger effect = lower value 1.02 | S. cerevisiae deletion strains, locus YJL092W, strain hpr5, stronger effect = lower value 0.964 | S. cerevisiae deletion strains, locus YJL095W, strain BCK1 (second series), stronger effect = lower value 0.99 | S. cerevisiae deletion strains, locus YJL095W, strain BCK1, stronger effect = lower value 1.01 and 0.983 | S. cerevisiae deletion strains, locus YJL115W, strain asf1, stronger effect = lower value 0.97 | S. cerevisiae deletion strains, locus YJL129C, strain trk1, stronger effect = lower value 0.959 | S. cerevisiae deletion strains, locus YJL134W, strain LCB3, stronger effect = lower value 1 | S. cerevisiae deletion strains, locus YJL154C, strain vps35, stronger effect = lower value 0.966 | S. cerevisiae deletion strains, locus YJL164C, strain tpk1, stronger effect = lower value 0.994 | S. cerevisiae deletion strains, locus YJL166W, strain qcr8, stronger effect = lower value 0.973 | S. cerevisiae deletion strains, locus YJL168C, strain set2, stronger effect = lower value 1.02 | S. cerevisiae deletion strains, locus YJL187C, strain SWE1 (second series), stronger effect = lower value 1.01 | S. cerevisiae deletion strains, locus YJL187C, strain SWE1, stronger effect = lower value 0.993 | S. cerevisiae deletion strains, locus YJR066W, strain TOR1, stronger effect = lower value 0.928 | S. cerevisiae deletion strains, locus YKL009W, strain mrt4, stronger effect = lower value 1.01 | S. cerevisiae deletion strains, locus YKL068W, stronger effect = lower value 1.01 | S. cerevisiae deletion strains, locus YKL085W, strain MDH1 (second series), stronger effect = lower value 1.01 | S. cerevisiae deletion strains, locus YKL085W, strain MDH1, stronger effect = lower value 1.01 | S. cerevisiae deletion strains, locus YKL160W, strain elf1, stronger effect = lower value 0.995 | S. cerevisiae deletion strains, locus YKR001C, strain vps1, stronger effect = lower value 1.01 | S. cerevisiae deletion strains, locus YKR026C, strain gcn3, stronger effect = lower value 0.975 | S. cerevisiae deletion strains, locus YKR091W, strain srl3, stronger effect = lower value 0.984 | S. cerevisiae deletion strains, locus YLL001W, strain dnm1, stronger effect = lower value 1 | S. cerevisiae deletion strains, locus YLL026W, stronger effect = lower value 0.982 | S. cerevisiae deletion strains, locus YLL041C, strain sdh2, stronger effect = lower value 0.972 | S. cerevisiae deletion strains, locus YLR027C, strain aat2, stronger effect = lower value 0.984 | S. cerevisiae deletion strains, locus YLR039C, strain RIC1, stronger effect = lower value 1.03 | S. cerevisiae deletion strains, locus YLR058C, strain SHM2, stronger effect = lower value 1.01 | S. cerevisiae deletion strains, locus YLR102C, strain apc9, stronger effect = lower value 1.02 | S. cerevisiae deletion strains, locus YLR113W, strain HOG1, stronger effect = lower value 1.02 | S. cerevisiae deletion strains, locus YLR221C, strain rsa3, stronger effect = lower value 0.958 | S. cerevisiae deletion strains, locus YLR258W, strain gsy2, stronger effect = lower value 0.961 | S. cerevisiae deletion strains, locus YLR262C, strain YPT6 (second series), stronger effect = lower value 1.04 | S. cerevisiae deletion strains, locus YLR262C, strain YPT6, stronger effect = lower value 1.09 | S. cerevisiae deletion strains, locus YLR268W, strain sec22, stronger effect = lower value 1.01 | S. cerevisiae deletion strains, locus YLR320W, strain mms22, stronger effect = lower value 0.963 | S. cerevisiae deletion strains, locus YLR342W, strain FKS1, stronger effect = lower value 0.963 | S. cerevisiae deletion strains, locus YLR357W, strain rsc2, stronger effect = lower value 0.963 | S. cerevisiae deletion strains, locus YLR370C, strain arc18, stronger effect = lower value 0.956 | S. cerevisiae deletion strains, locus YLR371W, strain rom2, stronger effect = lower value 1.02 | S. cerevisiae deletion strains, locus YLR384C, strain iki3, stronger effect = lower value 0.968 | S. cerevisiae deletion strains, locus YLR418C, strain cdc73, stronger effect = lower value 1.03 | S. cerevisiae deletion strains, locus YML016C, strain PPZ1, stronger effect = lower value 1.05 | S. cerevisiae deletion strains, locus YML032C, strain rad52, stronger effect = lower value 1.01 | S. cerevisiae deletion strains, locus YML120C, strain ndi1, stronger effect = lower value 0.976 | S. cerevisiae deletion strains, locus YML124C, strain tub3, stronger effect = lower value 1.01 | S. cerevisiae deletion strains, locus YMR058W, strain fet3, stronger effect = lower value 0.993 | S. cerevisiae deletion strains, locus YMR078C, strain ctf18, stronger effect = lower value 1.03 | S. cerevisiae deletion strains, locus YMR125W, strain sto1, stronger effect = lower value 0.975 | S. cerevisiae deletion strains, locus YMR129W, stronger effect = lower value 0.988 | S. cerevisiae deletion strains, locus YMR205C, strain PFK2, stronger effect = lower value 0.997 | S. cerevisiae deletion strains, locus YMR223W, strain ubp8, stronger effect = lower value 1.01 | S. cerevisiae deletion strains, locus YMR231W, strain pep5, stronger effect = lower value 0.953 | S. cerevisiae deletion strains, locus YMR307W, strain GAS1, stronger effect = lower value 1.03 | S. cerevisiae deletion strains, locus YNL067W, strain RPL9B, stronger effect = lower value 1.01 | S. cerevisiae deletion strains, locus YNL071W, strain lat1, stronger effect = lower value 0.972 | S. cerevisiae deletion strains, locus YNL183C, strain NPR1, stronger effect = lower value 0.942 | S. cerevisiae deletion strains, locus YNL209W, strain ssb2, stronger effect = lower value 0.984 | S. cerevisiae deletion strains, locus YNL233W, strain BNI4, stronger effect = lower value 0.984 | S. cerevisiae deletion strains, locus YNL248C, strain rpa49, stronger effect = lower value 0.977 | S. cerevisiae deletion strains, locus YNL250W, strain rad50, stronger effect = lower value 1.02 | S. cerevisiae deletion strains, locus YNL271C, strain bni1, stronger effect = lower value 1.01 | S. cerevisiae deletion strains, locus YNL298W, strain CLA4, stronger effect = lower value 1.02 | S. cerevisiae deletion strains, locus YNL307C, strain MCK1, stronger effect = lower value 1.02 | S. cerevisiae deletion strains, locus YNL322C, strain KRE1 (second series), stronger effect = lower value 0.966 | S. cerevisiae deletion strains, locus YNR049C, strain mso1, stronger effect = lower value 0.975 | S. cerevisiae deletion strains, locus YNR052C, strain pop2, stronger effect = lower value 1.03 | S. cerevisiae deletion strains, locus YOL012C, strain htz1 1.95 | S. cerevisiae deletion strains, locus YOL147C, strain pex11, stronger effect = lower value 1.01 | S. cerevisiae deletion strains, locus YOR001W, strain rrp6, stronger effect = lower value 0.946 | S. cerevisiae deletion strains, locus YOR061W, strain CKA2, stronger effect = lower value 1 | S. cerevisiae deletion strains, locus YOR069W, strain VPS5, stronger effect = lower value 1 | S. cerevisiae deletion strains, locus YOR070C, strain gyp1, stronger effect = lower value 0.979 | S. cerevisiae deletion strains, locus YOR080W, strain dia2, stronger effect = lower value 0.966 | S. cerevisiae deletion strains, locus YOR083W, strain WHI5, stronger effect = lower value 1.01 | S. cerevisiae deletion strains, locus YOR106W, strain vam3, stronger effect = lower value 0.974 | S. cerevisiae deletion strains, locus YOR136W, strain idh2, stronger effect = lower value 1.01 | S. cerevisiae deletion strains, locus YOR144C, strain elg1, stronger effect = lower value 1 | S. cerevisiae deletion strains, locus YOR184W, strain ser1, stronger effect = lower value 1 | S. cerevisiae deletion strains, locus YOR231W, strain MKK1, stronger effect = lower value 0.99 | S. cerevisiae deletion strains, locus YOR265W, strain rbl2, stronger effect = lower value 0.972 | S. cerevisiae deletion strains, locus YOR270C, strain vph1, stronger effect = lower value 0.963 | S. cerevisiae deletion strains, locus YOR290C, strain snf2, stronger effect = lower value 0.992 | S. cerevisiae deletion strains, locus YOR316C, strain cot1, stronger effect = lower value 1 | S. cerevisiae deletion strains, locus YPL051W, strain arl3, stronger effect = lower value 1 | S. cerevisiae deletion strains, locus YPL078C, strain atp4, stronger effect = lower value 0.996 | S. cerevisiae deletion strains, locus YPL106C, strain sse1, stronger effect = lower value 0.952 | S. cerevisiae deletion strains, locus YPL240C, strain hsp82, stronger effect = lower value 0.978 | S. cerevisiae deletion strains, locus YPL256C, strain CLN2, stronger effect = lower value 0.961 | S. cerevisiae deletion strains, locus YPR119W, strain clb2, stronger effect = lower value 1.01 | S. cerevisiae deletion strains, locus YPR141C, strain kar3, stronger effect = lower value 1.02 | S. cerevisiae deletion strains, locus YPR163C, strain tif3, stronger effect = lower value 1 | S. cerevisiae deletion strains, locus YPR167C, strain met16, stronger effect = lower value 1.02 | S. cerevisiae deletion strains, strain wtn01, stronger effect = lower value 1 | S. cerevisiae strains, strain wild type, stronger effect = lower value 0.992
